Data taken from PubChem BioAssay AID588856 (National Center for Advancing Translational Sciences (NCATS), 2011).
In all, about 410,000 compounds went through this assay and about 3,100 (0.76%) were called active. Calls follow the shape of the dose curve; as a rule, active = well fitted cell-killing curve with a large enough effect; inactive = no such curve, though single readings can be large or run the other way. Shown is part of a subset that was picked to be rich in actives. A call without a number means that no potency is given here.

Test: qHTS for Inhibitors of TGF-b: Cytotox Counterscreen
Settings: HepG2 CAGA-GFP viability, ATP luminescence, 18 h; series mostly up to 46.1 µM
In short: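 CellTiter-Glo luminescence gave cytotoxicity after 18 hours at 37 degrees C. The cells were HepG2 CAGA-GFP in 1% FBS DMEM, stimulated with 500 pg/mL TGF-beta after compound addition. %Activity was normalised to no-cell wells (complete cell-killing) and DMSO (no toxicity), and curves were fitted and classified.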
Potency is read from the fitted curve at half-maximal effect.

Row | SMILES | Potency
1 | Cc1cc(C)cc(NS(=O)(=O)c2ccc(Oc3ncc(C(F)(F)F)cc3Cl)cc2)c1 | 12.6 µM (active)
2 | Cc1ccc2c(c1)N(C(=O)Nc1ccc(Br)cc1F)CCO2 | inactive
3 | Cc1ccc(S(=O)(=O)Oc2ccc(/C=N/NC(=O)c3c(Cl)cnn3C)cc2)cc1 | inactive
4 | CCOC(=O)c1c(SCC(=O)Nc2cccc(C)c2C)nc(=O)[nH]c1C | inactive
5 | CCCCC(O)(CCCC)C(=O)NN(C(=O)CCl)c1ccccc1 | inactive
6 | COc1ccc(C2CC(c3cccc(OC)c3)=NN2c2ccc(S(N)(=O)=O)cc2)cc1 (configuration not stated) | inactive
7 | Cc1cccc(C)c1-n1ncc(C(=O)NCCCN2CCCCC2)c1C1CCN(C(=O)OC(C)(C)C)CC1 | inactive
8 | O=c1c2cc(Br)ccc2nc(-c2cccc(Cl)c2)n1O | 15.8 µM (active)
9 | COc1ccc(CC(N)c2csc(NC(=O)NC(c3ccccc3)c3ccccc3)n2)cc1 (configuration not stated) | 12.6 µM (active)
10 | O=C(NCCN1CCN(Cc2ccccc2)CC1)c1cc2c(=O)[nH]c3ccccc3c2s1 | inactive
11 | Cc1cccc(N(Cc2ccccc2)C(=O)c2ccccc2F)c1 | inactive
12 | Cc1ccc(SCC(CC(C)C)N2CCN(CCc3ccccc3)CCC2=O)cc1 (configuration not stated) | inactive
13 | CCc1nnc(NC(=O)CCN(c2ccc(C)cc2)S(=O)(=O)c2ccccc2)s1 | inactive
14 | CC(C)c1nnc(NC(=O)COC(=O)/C=C/c2ccc([N+](=O)[O-])cc2)s1 | inactive
15 | CC(C)(CNC(=O)Cc1ccc(Cl)cc1Cl)N1CCOCC1 | inactive
16 | CCCNC(=O)C(CC)n1nc(CC)n2c(cc3oc(C)cc32)c1=O (configuration not stated) | inactive
17 | Cc1cccnc1C(NC(=O)C1CCN(Cc2ccc(Cl)c(Cl)c2)CC1)c1ccc(Cl)cc1 (configuration not stated) | inactive
18 | Cc1ccc(N2C(=O)C3N=NN(CC(=O)N4N=C(c5cccc6ccccc56)CC4c4ccccc4)C3C2=O)cc1 (configuration not stated) | inactive
19 | CCN(CC)CCOc1ccc2c(c1)C(=NNC(=O)c1ccccn1)c1cc(OCCN(CC)CC)ccc1-2 | 15.8 µM (active)

Row | SMILES | Potency
20 | CCCn1c(SCC(=O)Nc2c(C)cccc2C)nnc1C(C)C | inactive
21 | COc1ccccc1Nc1c2c(nc3ccc(NC(=O)/C=C/c4cc(OC)c(OC)c(OC)c4)cc13)CCCC2 | 5.62 µM (active)
22 | COc1ccc(CN2CCCC(CNC(=O)c3ccc(F)cc3)C2)cc1OC (configuration not stated) | inactive
23 | CCCn1c(NCc2ccc(N(CC)CC)cc2)nc2ccccc21 | inactive
24 | COc1ccc(C(=O)Nc2ccccc2C(=O)N/N=C/c2ccc(O)c(OC)c2)cc1 | 3.55 µM (active)
25 | CO[C@H]1O[C@@H]2O[C@@]3(C)CC[C@@H]4[C@@H](C)CC[C@@H]([C@H]1C)[C@@]24OO3 | inactive
26 | CCOc1ccccc1NC(=O)c1ccc2c(c1)CCN2S(=O)(=O)c1ccc(C)cc1 | inactive
27 | COc1ccc(C(=O)Nc2cccc(C(=O)OCc3cc(=O)n4c5c(sc4n3)CCCC5)c2)cc1 | inactive
28 | COc1cc(OC)c(NC(=O)c2cnc(N3CCCC3)nc2C)cc1Cl | inactive
29 | COc1cc(CN(C(=O)c2ccccc2Br)c2ccccn2)cc(OC)c1OC | inactive
30 | Cc1ccc(N(Cc2ccccc2O)C(=O)c2ccccc2F)cc1 | inactive
31 | CC1=C(C(=O)N2CCN(c3cccc(C(F)(F)F)c3)CC2)C2(CCCCC2)OC1=O | inactive
32 | Cc1ccc(C)c(N2CCN(CCCNC(=O)Nc3ccc(Cl)cc3)CC2)c1 | 10 µM (active)
33 | CCc1ccc(CNC(=O)c2cc3cc4ccc(OC)cc4nc3o2)cc1 | inactive
34 | O=C(O)C1CCC(CNS(=O)(=O)c2ccc(Br)cc2)CC1 (configuration not stated) | 15.8 µM (active)
35 | CCOC(=O)c1c(C)[nH]c(CCC(=O)NCCCN2CCN(c3cc(C)ccc3C)CC2)c1C | inactive
36 | O=C(NCCCN1CCN(c2ccc(F)cc2)CC1)Nc1ccc([N+](=O)[O-])cc1 | inactive
37 | CCCn1nc(C(=O)NNC(=O)CCOc2ccccc2OCC)c2ccccc2c1=O | inactive
38 | O=C(Nc1ccc2c(c1)OCCO2)C(C1CC1)N1CCC(Cc2ccccc2)CC1 (configuration not stated) | 15.8 µM (active)

Row | SMILES | Potency
39 | CCOc1ccc(NC(=O)c2cc(S(=O)(=O)N3CCCC3)c[nH]2)cc1 | inactive
40 | CCCOc1ccc(C2c3c(-c4ccccc4O)n[nH]c3C(=O)N2Cc2cccnc2)cc1 (configuration not stated) | inactive
41 | Cc1nnnn1/C(=C\c1ccccc1)C(=O)OCC(=O)N1CC2(C)CC1CC(C)(C)C2 (configuration not stated) | 7.94 µM (active)
42 | O=C(CSc1nnc(CN2CCCC2)n1-c1ccc(F)cc1)c1ccc2c(c1)OCO2 | inactive
43 | O=C1Nc2cc(C(=O)N3CCC(N4CCCCC4)CC3)ccc2S/C1=C\c1ccccc1 | inactive
44 | Cc1ccccc1CN1CCC(CNC(=O)c2cc3ccc4cccnc4c3[nH]2)CC1 | 12.6 µM (active)
45 | CSc1nc(Nc2ccc(F)cc2)cc(-c2ccccc2)n1 | inactive
46 | CC1CCCN(Cc2c(O)ccc3c(=O)c(Oc4ccc(C(C)(C)C)cc4)c(C(F)(F)F)oc23)C1 (configuration not stated) | inactive
47 | O=C(C1CCC(Cn2c(=O)c3sccc3n(Cc3ccccc3F)c2=O)CC1)N1CCCCC1 (configuration not stated) | inactive
48 | COc1ccccc1C(=O)N/C(=C/c1ccco1)C(=O)Nc1ccc(C(=O)O)cc1 | inactive
49 | Cc1ccc2ccc3c(c2n1)NS(=O)(=O)c1ccccc1-3 | inactive
50 | Nc1c(C(=O)O)cnn1-c1ccccc1 | 11.2 µM (active)
51 | NC(=O)COc1ccc(/C=N/NC(=O)C2CCCN2S(=O)(=O)c2ccc(Cl)cc2)cc1 (configuration not stated) | inactive
52 | COc1ccc(CCN2C(=O)c3[nH]nc(-c4ccccc4O)c3C2c2ccc(C)cc2)cc1OC (configuration not stated) | inactive
53 | CC(C)NC(=O)C1CCC(Cn2c(=O)c3sccc3n(Cc3ccc(F)cc3)c2=O)CC1 (configuration not stated) | inactive
54 | O=C(C[n+]1ccncc1)c1ccc2c(c1)CCCC2 | inactive
55 | Cc1cccc(N2CCN(C(=O)c3cc4c(=O)oc5ccccc5c4s3)CC2C)c1 (configuration not stated) | inactive
56 | CCOCCCNC(=O)c1c(NC(=O)c2nc(SC)ncc2Cl)sc2c1CCCC2 | inactive
57 | COc1cccc(NC(=O)CSc2cc(=O)n(C)c3ccc(Cl)cc23)c1 | inactive
